Values without a mark were called inactive. The rule behind the calls is not given here.
target: Pantothenate synthetase (Mycobacterium tuberculosis (strain ATCC 25618 / H37Rv)) (UniProt P9WIL5); experiment: Recombinant Mtb pantothenate synthetase (PanC) inhibitors, coupled enzyme, confirmatory (AID 375); conditions: coupled enzyme assay; at 10 µM, active compounds read high;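 note: 0% = full reaction with vehicle and 100% = no enzyme background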
Sequence (P9WIL5 whole entry, looked up): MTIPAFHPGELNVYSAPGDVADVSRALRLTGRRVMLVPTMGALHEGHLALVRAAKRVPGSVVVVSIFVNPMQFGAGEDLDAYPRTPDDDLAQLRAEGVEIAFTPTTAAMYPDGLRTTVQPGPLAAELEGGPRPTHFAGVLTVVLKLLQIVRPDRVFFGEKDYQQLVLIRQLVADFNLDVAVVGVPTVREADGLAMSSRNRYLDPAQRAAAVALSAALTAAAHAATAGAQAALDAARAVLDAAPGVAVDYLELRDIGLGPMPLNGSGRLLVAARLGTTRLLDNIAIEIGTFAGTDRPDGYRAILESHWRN

Going from `Nc1cc(-c2ccccc2)ccc1O` to `O=c1oc(-c2ccco2)nc2ccccc12`, the inhibition rises from 1% to 2%.

First: CN(Cc1cnn(C)c1)C(=O)c1cc2ccccc2oc1=O
Second: Cc1ccc(NC(=O)c2ccccc2F)nc1
The inhibition of the first is higher: 3% for the first, 2% for the second.

Compared with `Cc1c(C(=O)OCc2ccccc2)[nH]c2c1C(=O)CC(c1ccco1)C2` (stereo not given), `Cc1c(NC(=O)c2ccc(CN3CCc4ccccc4C3)cc2)c(=O)n(-c2ccccc2)n1C` is lower in inhibition: 1% for the first, 0% for the second.

First: Cc1ccc(CNC(=O)C2CCCN(S(=O)(=O)c3cnc[nH]3)C2)cc1 (stereo not given)
Second: CCn1c(C(=O)N2CCC(C(=O)NCc3ccc4c(c3)OCO4)CC2)cc2sccc21
The inhibition of the first is higher: 2% for the first, 0% for the second.

Compared with `CCOc1ccc2[nH]c(O)c(NC(C)=O)c2c1`, `CCOC(=O)c1ccc2[nH]c3c(c2c1)CN(C)CC3` is higher in inhibition: 0% for the first, 1% for the second.

Compared with `CC(C)(S)[C@@H](N)C(=O)O`, `NC(=O)OCC(COC(N)=O)c1ccccc1` is lower in inhibition: 4% for the first, 1% for the second.

Compared with `CCCS(=O)(=O)N1CCCC(C(=O)NC2CCCC(C)C2C)C1` (stereo not given), `CC(C)CNC(=O)C1CC(=O)OC12CCCCC2` (stereo not given) is higher in inhibition: 0% for the first, 5% for the second.

Going from `C[C@@H]1C[C@H]2[C@@H]3CCC4=CC(=O)C=C[C@]4(C)[C@@]3(F)[C@@H](O)C[C@]2(C)[C@H]1C(=O)CO` to `COc1cccc2c1C(=O)c1c(O)c3c(c(O)c1C2=O)C[C@@](O)(C(C)=O)C[C@@H]3O[C@H]1C[C@H](N)[C@H](O)[C@H](C)O1`, the inhibition falls from 1% to 0%.

`O=C(COC(=O)c1ccccc1Oc1ccccc1)NC1CCS(=O)(=O)C1` (stereo not given) and `COc1cccc(NC(=O)Cc2nnc(SCC(=O)c3ccccc3)n2C)c1` are the same in inhibition: 0% for the first, 0% for the second.

Compared with `C=CCn1c(SC(C)C(=O)NC2(C#N)CCCCC2)nnc1-c1ccc(OC)cc1` (stereo not given), `O=C(CSc1nnc(COc2ccc(Cl)cc2)o1)OC1CCCCC1` is lower in inhibition: 5% for the first, 0% for the second.

`CCCCOc1cc(C(=O)NCCN(CC)CC)c2ccccc2n1` and `COCCN(CCOC)Cc1c(C)[nH]c2ccccc2c1=O` are the same in inhibition: 0% for the first, 0% for the second.

First: Cc1ccc(NC(=O)CCN2CCc3ccccc3C2)cc1
Second: CC1=C(C(=O)Nc2ccc(F)cc2)C(c2cccc(C)c2)n2nc(CCCO)nc2N1 (stereo not given)
The inhibition of the first is lower: 0% for the first, 6% for the second.

First: c1cncc(-c2nnc(-c3ccco3)o2)c1
Second: Cc1ccc(-c2nc(-c3cccnc3)no2)c(C)c1
The inhibition of the first is lower: 4% for the first, 5% for the second.

First: COC(=O)c1ccc(CNC(=O)CSc2nc3sc(C)c(C)c3c(=O)n2C)o1
Second: Cn1c(=O)cc(SCC(=O)NCC2CCCO2)c2ccc(Cl)cc21 (stereo not given)
The inhibition of the first is lower: 0% for the first, 10% for the second.

Going from `CC(C)(C)NC(=O)CN(C(=O)CS(=O)CC(=O)Nc1ccc(F)cc1)c1ccc(Cl)cc1` (stereo not given) to `COCCNC(=O)C(c1ccc(O)cc1)N(Cc1ccco1)C(=O)CCC(=O)Nc1nccs1` (stereo not given), the inhibition rises from 0% to 1%.

`COc1ccccc1N(CC(=O)NCc1ccccn1)S(C)(=O)=O` and `Cc1cc(C)cc(NC(=O)CCNS(=O)(=O)c2ccc3c(c2)oc(=O)n3C)c1` are the same in inhibition: 0% for the first, 0% for the second.

First: CCCCCCn1c(CN2CCN(Cc3ccccc3)CC2)nc2c1c(=O)n(C)c(=O)n2C
Second: COCCn1c(CN2CCN(c3cccc(Cl)c3)CC2)nc2c1c(=O)n(C)c(=O)n2C
The inhibition of the first is higher: 10% for the first, 0% for the second.

First: Cc1ccc(OC(=O)CCc2c(C)nc3ncnn3c2C)cc1
Second: CCOC(=O)C(CC)n1nc(C)n2c(cc3sccc32)c1=O (stereo not given)
The inhibition of the first is lower: 0% for the first, 4% for the second.

`CCN1CCN(C(=O)c2ccc3c(=O)n(CCC4=CCCCC4)c(=O)[nH]c3c2)CC1` and `CCOC(=O)N1CCN(C(=O)c2csc3c2CCCCC3)CC1` are the same in inhibition: 0% for the first, 0% for the second.

`Cc1ccc(N=Cc2ccc(O)cc2O)cc1F` and `COc1ccc(C2C(C#N)=C(N)Oc3cc4c(cc32)OCO4)cc1` (stereo not given) are the same in inhibition: 0% for the first, 0% for the second.

From PubChem BioAssay
